Screening data: PubChem BioAssay, several laboratories
In the library only some 21% were active in any assay of this set; here they are far more common.
CYP2C9 act: activators of human CYP2C9; P11712; recombinant CYP2C9, luciferin-H conversion, luminescence; active compounds read high; factor 1 = untreated enzyme, 0 = blocked; activation factor at 5 µM; 96,000 tested, 1.4% active; AID 1024;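 active means activation factor of 2 or more for CYP2C9 at a 5 µM dose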
CYP2C19 act: activators of human cytochrome P450 2C19 | P33261 | recombinant CYP2C19, luciferin-H EGE luminescence; active compounds read high; 0 = fully inhibited enzyme, 1 = untreated enzyme | activation factor at 5 µM | 96,000 tested, under 10 active | AID 1025;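 active means activation factor of at least 2 at 5 µM in the primary screen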
Target sequence (P33261 whole entry, looked up): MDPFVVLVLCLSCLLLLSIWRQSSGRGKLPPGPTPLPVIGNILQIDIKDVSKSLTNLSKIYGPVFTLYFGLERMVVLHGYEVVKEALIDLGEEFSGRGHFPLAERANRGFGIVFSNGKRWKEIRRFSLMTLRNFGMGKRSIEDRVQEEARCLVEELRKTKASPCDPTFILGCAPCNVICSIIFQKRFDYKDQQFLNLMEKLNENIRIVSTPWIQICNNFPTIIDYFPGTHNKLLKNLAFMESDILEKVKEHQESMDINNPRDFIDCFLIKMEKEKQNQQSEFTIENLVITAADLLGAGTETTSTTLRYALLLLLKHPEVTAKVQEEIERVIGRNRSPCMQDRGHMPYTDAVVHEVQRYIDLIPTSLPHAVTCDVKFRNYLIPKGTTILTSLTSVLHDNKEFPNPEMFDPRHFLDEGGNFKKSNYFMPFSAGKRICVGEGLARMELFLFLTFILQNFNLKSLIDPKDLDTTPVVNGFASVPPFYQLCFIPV
CYP2C19 inh: inhibitors of human CYP2C19. inhibition, % at 5 µM. CYP2C19 Supersomes, luciferin-H EGE luminescence, 30 min. 96,000 tested, 21% active. AID 778;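 active means CYP2C19 inhibition above a set limit at 5 µM in the primary screen, cut at about 50% in these data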
CYP2C9 inh: inhibitors of human CYP2C9 | P11712 | CYP2C9 Supersomes, luciferin-H conversion, luminescence | 96,000 tested, 20% active | inhibition, % at 5 µM;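 active means blocking of liver enzyme CYP2C9 beyond about 50% at 5 µM, limit read from the data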
MRP reversal: MRP-mediated drug resistance reversal. H69AR cells + 2 uM doxorubicin, CellTiter-Glo, 72 h. differential viability (reversal), % at 10 µM. 85,000 tested, 0.04% active. AID 602;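 active means viability drop by adding the cancer drug above about 55%, with treated viability meeting a 40% cutoff, limit read from the data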;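 further: larger differential means the compound sensitizes cells more to doxorubicin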
MRP-1 activ: MRP-1 activation; 140,000 tested, 0.61% active; viability increase, % at 10 µM; H69AR cells + doxorubicin, viability rescue, CellTiter-Glo;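 active means viability gain under doxorubicin at or above a set limit, the compound median plus 3 SD, cut at about 4.7% in these data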;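 further: MRP-1 overexpressing cells given doxorubicin 25 µM after compound pretreatment; 18-22 h compound pretreatment then 72 h with doxorubicin before readout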
Numbers stand for hits.

How did CCC(c1nnc(SCc2nc3ccccc3s2)n1Cc1ccccc1)N(C)C (stereo unspecified) do in these assays?
CYP2C9 act: inactive; CYP2C19 act: inactive; CYP2C19 inh: 81; CYP2C9 inh: 74; MRP reversal: inactive; MRP-1 activ: inactive

What do the screens show for `CN(CCCNS(=O)(=O)c1cccc2cccnc12)Cc1ccccc1`?
CYP2C9 act: 2.5; CYP2C19 act: inactive; CYP2C19 inh: inactive; CYP2C9 inh: inactive; MRP reversal: inactive; MRP-1 activ: inactive

Results for COc1cccc(/C=C/C(=O)OCC(=O)N2c3ccccc3NC(=O)C2(C)C)c1 ?
MRP-1 activ: inactive

Results for C=CCOc1c(Br)cc(C2NC(=O)NC(C)=C2C(C)=O)cc1OCC (stereo unspecified) ?
CYP2C9 act: inactive; CYP2C19 act: inactive; CYP2C19 inh: inactive; CYP2C9 inh: inactive; MRP reversal: inactive; MRP-1 activ: inactive

What do the screens show for `COC(=O)Nc1sc(C(=O)N(C)C)c(C)c1C(=O)OC`?
CYP2C9 act: inactive; CYP2C19 act: inactive; CYP2C19 inh: inactive; CYP2C9 inh: inactive; MRP reversal: inactive; MRP-1 activ: inactive

Results for COc1ccc(S(=O)(=O)NCCSc2ccc(C)cc2)cc1OC ?
CYP2C9 act: inactive; CYP2C19 act: inactive; CYP2C19 inh: 82; CYP2C9 inh: inactive; MRP reversal: inactive; MRP-1 activ: inactive

Results for CSc1nnc2c3ccccc3n(CCc3ccccc3)c2n1 ?
CYP2C9 act: inactive; CYP2C19 act: inactive; CYP2C19 inh: 61; CYP2C9 inh: inactive; MRP reversal: inactive; MRP-1 activ: inactive

What do the screens show for `CCOc1ccc(NCc2cc3c(C(C)(C)C)nn(-c4ccccc4)c3[nH]c2=O)cc1`?
CYP2C9 act: inactive; CYP2C19 act: inactive; CYP2C19 inh: inactive; CYP2C9 inh: 59; MRP-1 activ: inactive

Results for Cc1ccccc1OCC(=O)N(Cc1cccs1)C1CCS(=O)(=O)C1 (stereo unspecified) ?
CYP2C9 act: inactive; CYP2C19 act: inactive; CYP2C19 inh: inactive; CYP2C9 inh: inactive; MRP reversal: inactive; MRP-1 activ: inactive

Results for COc1ccc(C(=O)Nc2c(Cl)cc(Cl)cc2C(=O)NCCN2CCOCC2)cc1 ?
MRP reversal: inactive; MRP-1 activ: inactive

Results for C=CCOC(=O)C1=C(C)Nc2nnnn2C1c1cccc(OC)c1OC (stereo unspecified) ?
CYP2C9 act: inactive; CYP2C19 act: inactive; CYP2C19 inh: 58.6; CYP2C9 inh: 83.1; MRP reversal: inactive; MRP-1 activ: inactive

What do the screens show for `CC(=O)c1cccc(NC(=O)CN(c2ccc(C)cc2)S(=O)(=O)c2cccc3nonc23)c1`?
CYP2C9 act: inactive; CYP2C19 act: inactive; CYP2C19 inh: inactive; CYP2C9 inh: 72; MRP reversal: inactive; MRP-1 activ: inactive

Results for O=C(NC1CCCCC1)C(c1ccc(Cl)cc1)N1CCC2(CC1)OCCO2 (stereo unspecified) ?
CYP2C9 act: inactive; CYP2C19 act: inactive; CYP2C19 inh: inactive; CYP2C9 inh: inactive; MRP reversal: inactive; MRP-1 activ: inactive

What do the screens show for `O=C(CC(SCCO)c1ccc2c(c1)OCO2)c1cccs1` (stereo unspecified)?
CYP2C9 act: inactive; CYP2C19 act: inactive; CYP2C19 inh: 100; CYP2C9 inh: 95; MRP reversal: inactive; MRP-1 activ: inactive

Results for CCn1c(C(C)NC(=O)c2ccc(OC)c(OC)c2)nc2ccccc21 (stereo unspecified) ?
CYP2C9 act: inactive; CYP2C19 act: inactive; CYP2C19 inh: inactive; CYP2C9 inh: inactive; MRP reversal: inactive; MRP-1 activ: inactive

How did COC(=O)c1c(-c2ccc(OC)c(OC)c2)csc1N do in these assays?
CYP2C9 act: inactive; CYP2C19 act: inactive; CYP2C19 inh: 60.1; CYP2C9 inh: inactive; MRP reversal: inactive; MRP-1 activ: inactive

What do the screens show for `Clc1ccc(-c2csc(N/N=C/c3cccnc3)n2)c(Cl)c1`?
MRP-1 activ: inactive

How did CCSc1nnc(-c2ccc(Cl)cc2Cl)o1 do in these assays?
CYP2C9 act: inactive; CYP2C19 act: inactive; CYP2C19 inh: inactive; CYP2C9 inh: inactive; MRP reversal: inactive; MRP-1 activ: inactive

What do the screens show for `Cc1nc2ccc(NC(=O)Cn3cnc4c3c(=O)n(C)c(=O)n4C)cc2s1`?
CYP2C9 act: inactive; CYP2C19 act: inactive; CYP2C19 inh: inactive; CYP2C9 inh: inactive; MRP reversal: inactive

Results for Cc1ccc(S(=O)(=O)N/N=C/c2cc(Br)c(C)o2)cc1 ?
CYP2C9 act: inactive; CYP2C19 act: inactive; CYP2C19 inh: inactive; CYP2C9 inh: 97.0; MRP-1 activ: inactive

How did COC(=O)c1cc(Br)c(=O)n(Cc2ccc(OC)c(OC)c2)c1 do in these assays?
CYP2C9 act: inactive; CYP2C19 act: inactive; CYP2C19 inh: inactive; CYP2C9 inh: 50.7; MRP reversal: inactive; MRP-1 activ: inactive

What do the screens show for `CC(C)c1ccc(Oc2cccc(C(=O)/C(C#N)=C/N(C)C)c2)cc1`?
CYP2C9 act: inactive; CYP2C19 act: inactive; CYP2C19 inh: 98; CYP2C9 inh: 85; MRP reversal: inactive; MRP-1 activ: inactive

What do the screens show for `CCCNC(=O)c1ccc(CNc2c(N3CCC(C(=O)OCC)CC3)c(=O)c2=O)cc1`?
CYP2C9 act: inactive; CYP2C19 act: inactive; CYP2C19 inh: inactive; CYP2C9 inh: inactive; MRP reversal: inactive; MRP-1 activ: inactive

What do the screens show for `Cc1ccccc1NC(=O)c1sc(NC(=O)COc2ccccc2)c(C#N)c1C`?
MRP-1 activ: inactive

Results for CS(=O)(=O)N(CC(=O)Nc1cccc(Cl)c1)c1ccccc1Cl ?
CYP2C9 act: inactive; CYP2C19 act: inactive; CYP2C19 inh: 97; CYP2C9 inh: 90; MRP reversal: inactive; MRP-1 activ: inactive
